What was measured:
Details in all cases: concentration: 1 μM, replicates: in singlicate; n = 1
[1] = tested on: NEK6
[2] = tested on: NEK7
[3] = tested on: NEK9
[4] = tested on: T1, NIK
T1 construct: gene MAP3K14

[5] = tested on: T2, NIM1
T2 construct: gene MGC42105

[6] = tested on: NLK
[7] = tested on: T3, OSR1
T3 construct: gene OXSR1

[8] = tested on: PAK1
[9] = tested on: PAK2
[10] = tested on: PAK3
[11] = tested on: PAK4
[12] = tested on: PAK6
[13] = tested on: PAK7
[14] = tested on: T4, PCTK1
T4 construct: gene CDK16

[15] = tested on: T5, PCTK2
T5 construct: gene CDK17

[16] = tested on: T6, PCTK3
T6 construct: gene CDK18

[17] = tested on: PDGFRA
[18] = tested on: PDGFRB
[19] = tested on: PDPK1
[20] = tested on: PFTAIRE2
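Note: KINOMEscan kinase panel screen.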

Row | Compound | %Inh [1] | %Inh [2] | %Inh [3] | %Inh [4] | %Inh [5] | %Inh [6] | %Inh [7] | %Inh [8] | %Inh [9] | %Inh [10] | %Inh [11] | %Inh [12] | %Inh [13] | %Inh [14] | %Inh [15] | %Inh [16] | %Inh [17] | %Inh [18] | %Inh [19] | %Inh [20]
1 | COc1ccc(Nc2ncc(C#N)c(Nc3ccccc3C(N)=O)n2)cc1N1CCN(C)CC1.Cl [GSK1558669] | 99.9% | 97.4% | 98.2% | 96.6% | 99.9% | 71% | 100% | 91.2% | 96.9% | 100% | 99.2% | 93.9% | 99.9% | 99.2% | 98.2% | 88% | 97.9% | 100% | 37% | 97.6%
2 | Nc1nccc(-c2c(-c3ccc(F)cc3)ncn2C2CCN(CC(F)(F)F)CC2)n1 [SB-236560] | 0% | 0% | 20% | 13% | 50% | 60% | 0% | 0% | 0% | 100% | 16% | 0% | 0% | 1% | 0% | 0% | 3% | 0% | 0% | 23%
3 | Cl.Nc1ncnc2occ(-c3ccc(NC(=O)Nc4cc(C(F)(F)F)ccc4F)cc3)c12 [SB-707548] | 0% | 0% | 76% | 36% | 28% | 26% | 3% | 24% | 30% | 15% | 9% | 6% | 26% | 11% | 80% | 67% | 99.8% | 100% | 33% | 68%
4 | O=C(c1ccc(-c2cc(-c3c[nH]nc3-c3ccccn3)ccn2)cc1)N1CCOCC1 [GW812171] | 2% | 0% | 0% | 32% | 0% | 0% | 0% | 7% | 0% | 0% | 6% | 0% | 0% | 0% | 0% | 0% | 0% | 0% | 0% | 0%
5 | CSc1ccc(-c2cc3ncnc(SCC(=O)O)c3s2)cc1 | 17% | 8% | 0% | 0% | 0% | 26% | 0% | 0% | 0% | 0% | 0% | 0% | 8% | 0% | 0% | 6% | 15% | 50% | 10% | 12%
6 | COc1ccc(CNC(=O)NC2CCN(c3ccnc(Nc4ccc(OC)cc4)n3)C2)cc1 (centres unmarked) [GSK1379727] | 0% | 0% | 6% | 17% | 33% | 24% | 0% | 0% | 0% | 0% | 0% | 0% | 1% | 0% | 0% | 4% | 0% | 20% | 0% | 7%
7 | Cn1cc(-c2ccc3c(c2)CCN3C(=O)Cc2ccccc2Cl)c2c(N)ncnc21 [GSK2608885] | 3% | 17% | 33% | 8% | 7% | 86% | 10% | 44% | 13% | 28% | 0% | 13% | 23% | 7% | 0% | 0% | 78% | 99.9% | 23% | 14%
8 | Cc1ccc(NC(=O)c2ccnc(N3CCN(C)CC3)c2)cc1-c1ccc(C(=O)NCC2CC2)cc1 [GW775604] | 0% | 0% | 0% | 4% | 0% | 0% | 0% | 9% | 37% | 0% | 0% | 0% | 0% | 0% | 0% | 0% | 0% | 93.4% | 0% | 1%
9 | CN1c2ccc(CNc3ccc(F)cc3)cc2-c2c(cnn2C)S1(=O)=O | 0% | 0% | 0% | 0% | 0% | 0% | 0% | 0% | 14% | 0% | 0% | 0% | 0% | 0% | 0% | 0% | 0% | 0% | 12% | 0%
10 | c1ccc(-c2cc(-c3c[nH]nc3-c3ccccn3)ccn2)cc1 [GW576604] | 0% | 0% | 17% | 24% | 20% | 44% | 0% | 16% | 13% | 16% | 0% | 0% | 0% | 0% | 0% | 36% | 0% | 17% | 0% | 16%
